Assay outcomes: PubChem, several laboratories
A3G deaminase – inhibitors of human APOBEC3G DNA deaminase | Q9HC16 | recombinant A3G, ssDNA deamination FAM/TAMRA fluorescence | inhibition, % at 20 µM | actives 0.28% (n = 330,000) | AID 493012;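 active = inhibition of at least 40% at 20 µM, with no more than 30% in the related APOBEC3A deaminase screen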;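 also: plate controls were DMSO wells with A3G for no effect and wells lacking A3G enzyme for full effect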
A3A deaminase – human APOBEC3A DNA deaminase inhibition; P31941; recombinant A3A, FAM/TAMRA ssDNA deamination fluorescence; inhibition, % at 20 µM; actives 0.41% (n = 330,000); AID 493011;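 active = at least 40% inhibition at 20 µM here, with at most 30% in a related deaminase screen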;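 also: plate controls were A3A with DMSO for no effect and wells lacking A3A enzyme for full effect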
Target sequence (P31941 whole entry, looked up): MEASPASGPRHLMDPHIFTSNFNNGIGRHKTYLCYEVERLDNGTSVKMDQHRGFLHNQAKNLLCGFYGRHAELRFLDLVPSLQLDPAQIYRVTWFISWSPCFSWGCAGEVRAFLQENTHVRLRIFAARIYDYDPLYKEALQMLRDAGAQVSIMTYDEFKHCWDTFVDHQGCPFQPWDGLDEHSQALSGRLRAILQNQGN
ALR H2O2 inh – blocks human ALR sulfhydryl oxidase activity | actives 3.8% (n = 290,000) | purified ALR, DTT oxidation, H2O2 HRP-luminol luminescence | inhibition, % (no concentration beside the values);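 active = mean replicate inhibition above about 79%, with every replicate also reaching it, limit read from the data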
Target sequence (P55789 whole entry, looked up): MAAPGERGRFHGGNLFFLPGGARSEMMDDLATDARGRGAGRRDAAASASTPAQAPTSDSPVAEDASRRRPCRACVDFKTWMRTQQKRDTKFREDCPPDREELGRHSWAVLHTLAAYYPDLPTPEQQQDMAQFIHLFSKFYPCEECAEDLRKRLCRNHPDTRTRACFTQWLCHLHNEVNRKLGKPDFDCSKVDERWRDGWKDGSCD
PHOSPHO1 inh – blocks human PHOSPHO1 phosphatase activity. actives 1.1% (n = 290,000). AID 1565. recombinant PHOSPHO1, absorbance phosphatase assay. inhibition, % at 13.3 µM. Q8TCT1; in the data active = inhibition above about 60%
rCAG binder – r(CAG) repeat RNA binding; TO-PRO-1 dye displacement fluorescence; inhibition, % at 3 µM; actives 1.3% (n = 370,000); AID 651821;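 active = inhibition above the plate cutoff, the mean of all test compounds on that plate plus 3 SD, cut at about 35% in these data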;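 also: 0% = DMSO alone and 100% = 100 µM mitoxantrone as full dye displacement; higher means more dye released from RNA so lower well fluorescence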
aDG glyco act – alpha-DG glycosylation activation | Pro5-aDG cells, alpha-DG glycosylation AlphaScreen (IIH6); 0% Pro5, 100% B10-LARGE cell signal | activation, % at 10 µM | actives 0.22% (n = 360,000);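 active = activation of at least 8% versus controls, or a plate z-score of at least 8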;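 also: Pro5 are CHO cells carrying HIG-tagged alpha-DG that lacks glycosylation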
The depositor's hits bear a star; . = not tested or not shown. Compounds with a hit are over-represented: about 5.4% of the library has one in this group of screens.

SMILES	A3G deaminase	A3A deaminase	ALR H2O2 inh	PHOSPHO1 inh	rCAG binder	aDG glyco act
COCCN(CCOC)C(=O)[C@@H](Cc1ccccc1)NC(=O)[C@H]1O[C@@H](n2ccc(N)nc2=O)[C@H](O)[C@@H]1O	.	.	.	.	2.2	.
CCOc1ccc(/C=C/C2=Cc3c(sc(NC(=O)CSc4n[nH]c(N)n4)c3C#N)C(C)(C)C2)cc1	-6.7	-3.6	13.7	-83.7	43.2*	-0.3
COCc1cc(C)nc(OCC(=O)N/N=C/c2ccc(O)cc2)c1C#N	6.8	3.1	99.2*	1.4	1.2	-0.2
c1ccc2sc(NC3=NCN(C4CCCCCC4)CN3)nc2c1	-0.9	-1.4	-2.1	36.3	-0.1	4.4*
S=c1[nH]nc(Cc2noc3ccccc23)n1-c1ccc(Cl)cc1	0.4	-10.0	92.3*	-11.7	3.1	0.1
N#Cc1c2n(c(=S)n(-c3ccccc3)c1=O)CCCCC2	-6.2	-4.0	-10.6	63.8*	-5.7	0.0
Cc1[nH]c2ccccc2c1/C=C(\C#N)S(=O)(=O)c1ccccc1	3.8	5.3	97.2*	-7.0	20.1	0.0
Cc1sc(NC(=O)CSc2nnc(C)c(=O)[nH]2)c(C#N)c1C	-4.8	-5.0	98.4*	33.0	16.1	0.1
Cc1cc(Nc2n[nH]c(N)c2C#N)ccc1F	-1.4	-2.0	95.0*	45.5	-1.0	-0.3
Cc1ccc(NC(=O)c2cc(NC(=O)/C=C\C(=O)O)ccc2N2CCCCC2)cc1	.	.	98.7*	9.0	8.7	0.1
O=[N+]([O-])c1c(Cl)cc(Cl)cc1Cl	.	.	.	.	1.0	.
C=CCn1c(-c2cccn(Cc3cccc(Cl)c3)c2=O)n[nH]c1=S	25.9	-4.7	3.5	97.7*	-0.1	0.1
COC(=O)c1sc(NC(=O)CSc2nc3cccnc3n2C2CCCCC2)nc1C	-0.9	5.5	-4.9	23.8	0.6	0.2
COc1ccc(-c2nc3n(c2C)Cc2ccccc2-3)cc1	6.6	5.0	99.0*	19.5	-4.0	2.2
Cc1[nH]n(-c2cccc([N+](=O)[O-])c2)c(=O)c1-c1ccccc1	1.2	-2.8	88.8*	31.7	8.5	0.0
CC1CNC(=S)N(c2ccccc2)C1=O (configuration not stated)	.	.	.	.	0.3	0.2
COc1cc(C(=O)OCCN2CCOCC2)ccc1O	4.5	1.9	96.4*	-4.2	-1.7	-0.3
CCOC(=O)/C=C1/SCC(=O)N1CC(=O)c1ccc[nH]1	.	.	.	.	7.9	0.3
CCN1CCN(C(=O)c2ccc3c(c2)N(Cc2ccc(C)cc2)CCS3)CC1	-3.7	-4.0	98.9*	31.9	-10.4	0.9
CC(C)(C)OC(=O)N/N=C/c1ccc(N2CCOCC2)s1	-2.0	-1.1	83.1*	-7.4	4.7	-0.4
COc1cccc(C(=O)N[C@H](C(=O)N2CCC[C@H]2C(=O)NCCc2ccccc2Cl)C2CCCCC2)c1	.	.	.	.	1.6	.
CC(=O)Nc1ccc(NC(=O)COC(=O)c2c(C)nn(-c3ccccc3)c2C)cc1	-1.3	0.8	93.6*	5.6	4.2	0.1
COc1ccc(-c2nn(-c3ccccc3)cc2C=O)cc1[N+](=O)[O-]	-4.7	-5.3	-15.5	18.5	2.5	0.2
C=CCCC1CN(Cc2ccc(OC)cc2)S(=O)(=O)c2c(cccc2N(C)S(=O)(=O)c2ccc(C)cc2)O1 (configuration not stated)	.	.	.	.	5.7	.
Cc1ccc(NC(=O)CSc2nc3nc(C)c(Br)cc3[nH]2)cc1F	-6.3	-7.2	43.4	19.9	10.7	0.1
SMILES	A3G deaminase	A3A deaminase	ALR H2O2 inh	PHOSPHO1 inh	rCAG binder	aDG glyco act
CSc1nc2ccc(NC(=O)c3ccc(F)c(F)c3)cc2s1	-4.9	-2.7	-9.1	16.8	9.4	-0.3
Cc1c(-n2c(-c3ccccc3)nc3ccccc3c2=O)c(=O)n(-c2ccccc2)n1C	-7.8	-7.8	-2.5	60.0*	-3.3	-0.2
COc1cccc(-c2nc(CS(=O)(=O)CC(=O)NCc3ccc4c(c3)OCO4)c(C)o2)c1	20.5	0.6	95.4*	15.9	-2.0	-0.1
N#Cc1ccc(CSc2nc3sc4c(c3c(=O)n2-c2ccc(Br)cc2)CCCC4)cc1	.	.	.	.	6.4	.
C[C@@H]1[C@@H](c2ccccc2)c2cc3ccccc3nc2-c2nc3ccccc3cc2[C@@H]1C(=O)N1CCCC1	.	.	.	.	6.5	.
COC(=O)[C@H](Cc1ccccc1)N1C[C@@H](N2CCC[C@H]2C)CS1(=O)=O	.	.	.	.	5.9	.
CC(C)CC(=O)N1CCN(c2ccc([N+](=O)[O-])cc2Cl)CC1	-7.0	7.2	3.8	-13.2	-0.4	0.7
C=CCn1c(SCC(=O)Nc2ccc3c(c2)OCO3)nnc1-c1ccccc1OC	-4.9	-1.9	-4.5	18.8	-5.0	0.4
CCN(CC)S(=O)(=O)c1cccc(-c2n[nH]c(=S)n2CC(C)C)c1	26.4	-3.8	21.4	-12.7	-1.0	0.6
O=C(COc1ccc(Br)cc1)NNC(=O)Cc1ccc(S(=O)(=O)N2CCOCC2)s1	.	.	.	.	5.1	0.1
O=C(Nc1ccc(F)cc1)OCCN1C(=O)CCC12CCC(c1ccc(Cl)cc1)CC2 (configuration not stated)	.	.	.	.	1.4	.
CCOc1ccccc1C(=O)N1CCN=C1SCc1cccnc1	-6.8	-5.8	99.4*	20.8	-8.4	0.6
CC(=O)Nc1ccc2c(c1)C(=O)N(C)[C@H]1CC[C@H](CC(=O)NCc3ccc(F)cc3)O[C@@H]1CO2	.	.	.	.	1.3	.
Cc1cc(C)n(CCc2nc(-c3cccs3)cs2)n1	-3.6	-3.1	-9.5	11.3	-4.4	0.0
COc1ccc(N(CC(C)C)S(=O)(=O)c2nnc(NC(=O)c3ccco3)s2)cc1	-5.4	-0.7	5.5	6.9	75.7*	0.1
Nc1ccc(-c2nc3c(ccc4ccccc43)[nH]2)cc1	-0.4	-2.5	98.9*	49.4	13.8	-0.1
COc1ccc(NC(=O)CSCc2cc(=O)n3nc(C4CC4)sc3n2)cc1	-7.0	-2.0	40.7	31.5	1.9	-0.3
CCOC(=O)c1ccc2c(c1)nc(SC/C(O)=C(\C#N)c1nc3ccccc3[nH]1)n2CC	12.5	21.4	-1.8	87.7*	5.1	-0.2
CCOC(=O)Nc1ccc2c(c1)N(CCCN(C)C)c1ccccc1CC2	1.8	-10.6	98.8*	-2.1	-8.4	0.7
COc1ccc(-c2nc(CS(=O)CC(=O)NCCc3ccc(OC)c(OC)c3)c(C)o2)cc1 (configuration not stated)	-5.6	-2.8	98.1*	54.7	-6.8	-0.3
COc1ccc(Cl)cc1NC(=O)CN(C)C(=O)c1cccc(S(=O)(=O)N2CCN(C)CC2)c1	-5.9	17.3	2.9	.	3.0	0.2
COc1cc(/C=C(\C#N)C(=O)NCC2CCCO2)ccc1O (configuration not stated)	-1.1	-2.8	99.0*	-22.0	-3.4	0.1
Cc1cc(OC(=O)c2ccco2)c2c(C)cc(=O)oc2c1	-5.9	-1.6	9.0	4.7	3.2	0.2
COCCn1c(C)cc(C(=O)CSc2nncn2-c2ccccc2)c1C	0.9	1.3	-2.2	94.8*	0.6	2.2
